# High-throughput results from PubChem.
# CCT chaperon mod – modulators of cytosolic chaperonin (CCT/TRiC) activity. purified chaperonin ATPase assay, HTRF ADP detection, 30 min. activity change, % (test concentration not listed), hits read low. 0.3% of 360,000 active; in the data active means activity change below about -30%
#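 First, chaperonin was dispensed at 40 nM or 20 nM final depending on batch activity. Next, compounds were pinned at 76 uM and ATP added at 10 uM. After 30 min at 37 °C, ADP detection reagents ran 30 min at ambient temperature.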
# G9a inh – inhibitors of human histone lysine methyltransferase G9a; 8.8% of 350,000 active; Potency, µM (titrated, usually from 102 µM), without a hit: top-dose activity, negative = inhibition, most hits filed as inhibitors; G9a H3K9 monomethylation, AlphaScreen, 2 h; Q96KQ7; AID 504332; further: potency means the concentration at half of the fitted maximal effect; nearly all actives have a fitted effect of over 75% in size
#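 G9a (20 nM) was preincubated 15 min with compound, then reacted 2 h at room temperature with 500 nM biotin-H3K9 peptide and 20 µM SAM. Monomethyl-H3K9 detected by AlphaScreen using anti-H3K9me1 antibody.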
# Sfp inh – inhibitors of Bacillus subtilis Sfp phosphopantetheinyl transferase. Biochemical Sfp PPTase activity, qHTS. Potency, µM, inactives show largest response in the series, negative = inhibition, usual class: inhibitors. Q9F4F7. 3.5% of 310,000 active;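 further: the enzyme is Sfp with the accession as filed and its product quenches rhodamine fluorescence; potency means the concentration at half of the fitted maximal effect; 0% = enzyme reaction without inhibitor and -100% = no enzyme wells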
#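 Fluorescence-quenching assay: 15 nM Sfp-PPTase preincubated 15 min at room temperature with compound, then 5 uM rhodamine-CoA and 12.5 uM BHQ-2-labelled YbbR peptide added. Fluorescence (ex 525/em 598 nm) read at start and after 30 min; difference gives rate.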
# PLK1 PBD block – inhibitors of human PLK1 polo-box domain binding | Potency, µM, inactives show max response, negative = inhibition, hits mostly inhibitors | Plk1 PBD binding of FITC phosphopeptide, fluorescence polarization | 2.8% of 360,000 active | P53350 | AID 720504; further: potency means the concentration at half of the fitted maximal effect; series mostly up to about 57 µM; nearly all actives have a fitted effect of over 65% in size
# Mm-Cpn inhibitor – M. maripaludis TRiC chaperonin inhibition; Potency, µM (titrated, usually from 76.9 µM), without a hit: at the highest dose activity, negative = inhibition, hits mostly inhibitors; purified Mm-Cpn ATPase, ADP Transcreener TR-FRET; 0.031% of 330,000 active; AID 504842; further: potency means the concentration at half of the fitted maximal effect; nearly all actives have a fitted effect of over 80% in size
#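 Compound-treated chaperonin, 25 nM final, turns over 10 uM ATP at 37°C for 30 min following a 10 min preincubation; ADP generated competes with ADP-d2 for Eu-cryptate antibody, lowering FRET.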
# VDR inh – inhibitors of human vitamin D receptor; VDR-SRC2-3 peptide fluorescence polarization, 2 h; P11473; 0.93% of 400,000 active; Potency, µM, for inactives: max response, negative = inhibition, usual class: inhibitors; AID 504847; further: potency means the concentration at half of the fitted maximal effect
# Target sequence (P11473 whole entry, looked up): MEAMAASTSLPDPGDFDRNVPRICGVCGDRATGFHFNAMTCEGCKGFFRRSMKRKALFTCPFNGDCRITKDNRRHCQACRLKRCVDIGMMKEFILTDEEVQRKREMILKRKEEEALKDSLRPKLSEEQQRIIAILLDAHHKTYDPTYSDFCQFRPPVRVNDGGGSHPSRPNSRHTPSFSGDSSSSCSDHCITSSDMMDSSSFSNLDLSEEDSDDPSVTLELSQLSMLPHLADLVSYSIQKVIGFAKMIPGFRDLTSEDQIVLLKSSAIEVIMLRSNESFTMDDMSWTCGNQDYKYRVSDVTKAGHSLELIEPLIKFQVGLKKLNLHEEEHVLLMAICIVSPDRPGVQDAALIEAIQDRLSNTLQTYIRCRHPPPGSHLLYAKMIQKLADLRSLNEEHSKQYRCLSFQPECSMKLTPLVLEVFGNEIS
#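 FP read-out; VDR + SRC2-3 coactivator peptide; 23 nl compound by pintool; 2 h RT incubation; reagents held at 4 deg C, protected from light.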
# * hit, by the source's call; ? = inconclusive; · = not tested or not shown; [ ] = remark or other dose. Only some compounds are listed: those with a hit (about 10% of all), similar ones and a draw of the others. Unless noted, the call rests on the fitted dose curve; in most records, active means well fitted curve in the direction sought with a large enough effect; inconclusive means small, poorly fitted or top-dose-only effect, or another doubt; inactive means no such curve, though single readings can be large; an effect the other way counts as inactive or inconclusive. Unless noted, on the % scale 0 is the no-effect control and ±100 the full control effect.
SMILES,CCT chaperon mod,G9a inh,Sfp inh,PLK1 PBD block,Mm-Cpn inhibitor,VDR inh
Cc1cc(O)c(C(=O)c2cnc3c(c2)COc2ccccc2-3)cc1Cl,·,?,·,·,·,9%
CC1(C)CO[C@@H](CC(=O)O)CN1,·,33%[59 µM],21%,·,·,6%
Cc1nn(C(C)C(=O)NNC(=S)Nc2ccc(Cl)cc2)c(C)c1[N+](=O)[O-] (stereo unspecified),-24,8.9µM*,26%,?,1%,-2%
Cc1c(Nc2cc(Cl)c3nonc3c2[N+](=O)[O-])c(=O)n(-c2ccccc2)n1C,1,7.1µM*,?,1.2µM*,-1%,?
O=C(CCSCc1cccc(F)c1)NCc1ccc(F)cc1,0,9%,-1%,7.5µM*,1%,?
CCN(CC)CCOC(=O)c1ccc(N/C=C(/C#N)c2nc(-c3cc4ccccc4oc3=O)cs2)cc1,-1,1.6µM*,-29%,3%,-6%,23%
CCCC(=O)N(c1ccc2oc(=O)sc2c1)S(=O)(=O)c1cccs1,0,40µM*,?,-21%,1%,?
COc1ccc(Nc2c3c(nc4ccc(NC(=O)/C=C/c5cc(OC)c(OC)c(OC)c5)cc24)CCCC3)cc1OC,·,16µM*,·,·,·,30%
CCN(C(=O)Cn1nc2c3cc(F)ccc3n(Cc3cccc(C)c3)cc-2c1=O)c1cccc(C)c1,·,-34%[59 µM],·,·,·,5%
CC(Nc1ncnc2c1cnn2-c1cccc(Cl)c1)c1ccccc1 (stereo unspecified),·,27%[59 µM],·,·,·,5%
COc1cccc(CNC(=O)CCNS(=O)(=O)c2ccc3c(c2)CCCC(=O)N3)c1,·,-17%[59 µM],·,·,·,17%
CCCCN(C(=O)CSc1nnc2ccccn12)c1c(N)n(Cc2ccccc2)c(=O)[nH]c1=O,0,?,-5%,-18%,0%,8%
CCOC(=O)c1ccc(NS(=O)(=O)c2ccc(Br)s2)cc1,·,5%[59 µM],·,·,·,-11%
COc1cccc(OCCCCN2CC(C)OC(C)C2)c1 (stereo unspecified),0,10µM*,-28%,1%,0%,3%
COc1ccc(N2CCN(C(c3cccs3)C(C)NC(=O)C(=O)N3CCCCC3)CC2)cc1 (stereo unspecified),-2,50µM*,3%,-16%,0%,-4%
O=C(Cn1c(=O)n(-c2ccccc2)c(=O)c2ccc(C(=O)NCc3ccc4c(c3)OCO4)cc21)Nc1ccc(Br)cc1F,·,1%[59 µM],·,·,·,4%
CCOc1cc(CN2CCN(c3cccc(C(F)(F)F)c3)CC2)ccc1OC,-4,22µM*,-27%,0%,0%,-1%
CCOC(=O)N1CCN(S(=O)(=O)c2ccc(C(=O)Nc3sc4c(c3C(=O)OC)CCN(C)C4)cc2)CC1,-11,56µM*,8%,-4%,-1%,7%
CSc1nnc(C)c(/C=C/Nc2ccc(F)cc2)n1,-1,40%[59 µM],-5%,-9%,-2%,3%
COc1ccc(/C(C)=N/Nc2nncc3ccccc23)cc1,-1,-4%,-1%,1%,0%,?
Cc1cc(C)c(Cn2c3ccccc3c3cnn(CC(=O)N4CCCCCC4)c(=O)c32)c(C)c1,·,4%[59 µM],·,·,·,2%
CCCn1nnnc1NC(=O)COc1ccc(Cl)c(C)c1,3,24%[59 µM],19%,-6%,0%,5%
CC(=O)Nc1ccc(NC(=O)C(C)OC(=O)c2ccc3[nH]c(C)c(C)c3c2)cc1 (stereo unspecified),0,50µM*,·,0%,0%,11%
COc1ccc(CNC(=O)COC(=O)c2cc(C)nc3ccccc23)cc1,-1,·,·,-8%,-3%,-27%
CC(=O)[C@H](CC(C)C)NC(=O)[C@@H](CC(C)C)NC(=O)[C@H](CC(C)C)NC(=O)OCc1ccccc1,·,·,-11%,·,·,?
Cc1cccc(-n2c(=O)c3c(c4cc(C)ccc4n3C)n(CC(=O)N3CCCC3)c2=O)c1,·,-19%[59 µM],·,·,·,15%
